Test results reported in PubChem BioAssay AID1259415 (National Center for Advancing Translational Sciences (NCATS), 2018).
Hit rate of the full screen: of about 410,000 compounds, about 18,000 (4.4%) were called active. Roughly 7% stayed inconclusive and do not appear here. For the sample, actives were picked, then their nearest neighbours and some compounds at random. Unmarked numbers belong to inactive results. Rule as the data show it: active = activity change below about -60%; inconclusive = no clear call, values can overlap the other calls; inactive = above about -39%.

Experiment: qHTS Assay for inhibitors of the human cytomegalovirus (HCMV)
Conditions: HFF cells, HCMV-luciferase reporter, 72 h; at 57.5 µM; hits give low values
From the text: NCGC Assay Overview: Infection with human cytomegalovirus (HCMV) continues to pose significant threats for pregnant women and immunocompromised hosts. HCMV causes serious morbidity and mortality in transplant recipients, and congenital HCMV is the leading infectious cause of mental retardation and deafness in children. In the 1990s, the annual costs associated with the disease burden of congenital CMV were estimated at around $2 billion. A HCMV vaccine is not available yet and HCMV therapies result in intolerable side effects and emergence of drug resistant viruses. […] Towards this goal we have developed and characterized a luciferase HCMV reporter that was initially used in 96 well plates and then optimized to 1536-well plates for utilization in screening of the MLSMR collection, the NGCG diversity collection and the NCGC Pharmaceutical Collection of approved and investigational drugs.
NCGC Assay Protocol Summary:
This is a cell-based assay for HCMV inhibition in HFFs cells. The screening used 2 compound doses and the HCMV-luciferase at MOI of 1 PFU/cell. Cells were treated and infected with HCMV. At 72 h post infection cell lysates were collected and luciferase activity was determined using the Glomax-Multi + Detection System (Promega, Madison, WI). Data were normalized to the controls for basal activity (buffer only) and known HCMV inhibitors Salinmoycin.
1536-well assay protocol for the assay:
(1) Add 3 ul CMV/HFF cell culture. 1000 cells/well in DMEM nirmal media.
(2) Incubate 16 hr at 37C.
(3) Add 23 nl control compound, 10uM of Salinomycin.
(4) Add 23 nl compounds in DMSO solution.
(5) Add 3 ul CMV suspension. Final 1 puf/ul, Virus stock 2000pfu/ul
(6) Incubate 72 hrs at 37C.
(7) Add 4 ul OneGlo Luc Reagent.
(8) Incubate 5 min at room temperature.
% is scaled to controls: 0 for no effect and ±100 for the full control effect.

SMILES | activity change, negative = inhibition
COc1cccc(NC(=O)N(Cc2cn(C)c3ccccc23)C2CCCCCC2)c1 | -105% (active)
O=C(NNS(=O)(=O)c1ccccc1)c1cnn(-c2ccc(Cl)cc2)c1C(F)(F)F | 2.04%
Cn1cnc(S(=O)(=O)Nc2ccc3c(c2)OCCO3)c1 | 30.3%
C=CCN1C(=O)N(Cc2ccccc2)c2ccccc2S1(=O)=O | 8.55%
Cc1ccc2nc(/C(C#N)=C/c3ccc(-c4ccc(C(=O)OC(C)C)cc4)o3)[nH]c2c1 | 41%
CCCS(=O)(=O)c1ncc(Cl)c(C(=O)Nc2scc(-c3ccccc3)c2C(=O)OCC)n1 | -98.8% (active)
COC(=O)C1=C(C)N(C(C)c2ccccc2)C(=O)/C1=C\c1ccco1 (configuration not stated) | 29.2%
COc1ccc(OCC(O)CNC(=O)Nc2ccc(Cl)cc2)cc1 (configuration not stated) | -6.88%
O=[N+]([O-])c1ccc(Oc2ccc(F)cc2Br)c2ccncc12 | -78.1% (active)
CCCS(=O)(=O)Nc1cccc(-c2cn3ccsc3n2)c1 | -0.309%
CN(c1ccccc1)S(=O)(=O)c1ccc(C(=O)N2CCN(c3ccccc3Cl)CC2)cc1 | -25.5%
CC(C)CCN1CCN=C1N(C)C | 3.25%
Cc1ccc(C)c(N2CCN(C(=O)C3CCC(CNS(=O)(=O)c4cccs4)CC3)CC2)c1 (configuration not stated) | -30%
C/C(CCc1ccccc1)=N\NC(=O)c1ccc(CN2CCOCC2)cc1 | -12.4%
CCc1ccc(S(=O)(=O)c2nnn3c2nc(N2CCN(CC)CC2)c2sccc23)cc1 | 9.37%
CCOC(=O)c1c(C)[nH]c(C)c1S(=O)(=O)N(C)CC(=O)N1CCN(c2ccccc2)CC1 | -3.36%
CN(C)CCCNC(=S)N1CCN(c2nc(-c3ccccc3)cs2)CC1 | -3.01%
Cn1c(-c2sc3cc(C(F)(F)F)cnc3c2-c2ccccc2)n[nH]c1=S | 18.8%
Cc1ccc2oc3c(c(=O)c2c1)C(c1ccc(O)cc1)N(Cc1ccc2c(c1)OCO2)C3=O (configuration not stated) | -1.21%
Cc1ccc(NC(=S)N(CCCN2CCCC2)Cc2cccn2Cc2ccc(Cl)cc2)cc1 | -72% (active)
COc1ccc(NC(=O)NNC(=O)COc2cc(C)c(Cl)c(C)c2)c(OC)c1 | -4.84%
Cc1cc(=O)c2cc(C(=O)Nc3cccc(C)c3C)ccc2[nH]1 | -7.29%
Cn1c(=O)cc(OCC(=O)N2CCN(c3ccccc3)CC2)c2ccccc21 | 0.385%

SMILES | activity change, negative = inhibition
O=c1c2ccccc2nc2n1C(CSCc1cccc(C(F)(F)F)c1)CS2 (configuration not stated) | -67.5% (active)
CCOc1ccc(Br)cc1S(=O)(=O)N1CCC(C(=O)O)CC1 | -26.6%
S=c1[nH]nc(CSCc2ccc(Cl)cc2Cl)n1-c1ccccc1 | -18.3%
CCN(CC)C(=O)CSc1nc2cc3c(cc2c(=O)n1CCCC(=O)NCc1ccc2c(c1)OCO2)OCO3 | -89.8% (active)
Oc1ccccc1-c1cc(-c2ccc(Cl)cc2)n[nH]1 | -20.6%
CN1CCN(CCCNC(=O)c2ccc(/C=C3\Oc4ccccc4N(Cc4ccc(Cl)cc4)C3=O)cc2)CC1 | -110% (active)
CCn1c2ccccc2c2nnc(N3CCN(c4cc(C)ccc4C)CC3)nc21 | -34%
CCCC12CN3CC(CCC)(CN(C1)C3c1c[nH]c3ccc(OC)cc13)C2=O (configuration not stated) | 14%
COc1ccc(-c2csc(-c3c(N)c(C(=O)c4ccc(OC)c(OC)c4)n4ccccc34)n2)cc1 | 9.65%
CCOc1ccc(-n2nc3ccc(NC(=O)c4ccc(OC)c(Cl)c4)cc3n2)cc1 | 1.85%
Cc1ccc(NC(=O)COC(=O)CNC(=O)c2ccc(Cl)cc2Cl)cc1S(=O)(=O)N1CCOCC1 | -100% (active)
COc1ccc(Cc2nnc(N/N=C/c3ccccc3O)[nH]c2=O)cc1OC | -97.9% (active)
Cc1ccc(S(=O)(=O)N2CCN(c3ncnc4ccccc34)CC2)cc1 | -87.3% (active)
O=c1nc(N2CCOCC2)nc2n1CCO2 | -26.3%
COC(=O)c1ccccc1NC(=O)c1ccc(COc2ccccc2Cl)o1 | 14.7%
CCCCCCOc1ccc(OC(=O)c2cccnc2)cc1 | -79.3% (active)
COc1ccc(-c2nc3sc(CCNC(=O)C(C)(C)C)c(C)n3n2)cc1 | -21.2%
Cc1cc(C)c2oc(C(=O)Nc3ccc(S(=O)(=O)N(C)c4ccccc4)cc3)cc(=O)c2c1 | -2.92%
COc1cccc(CNC(=O)Cc2csc3nc(-c4ccccc4)cn23)c1 | -6.98%
CSCC[C@H](NC(=O)NCCc1ccc(F)cc1)C(=O)O | -21.4%
CC(C)=C1N(S(=O)(=O)C(F)(F)F)CCC12CN(C)c1ccccc12 (configuration not stated) | -18.4%
C=CCN(CC=C)S(=O)(=O)c1ccc(C(=O)Nc2nc3c(s2)CCc2ccccc2-3)cc1 | -86.4% (active)
CC1CCC2(CC1)N=C(c1ccccc1)C(=O)N2CC(=O)Nc1ccc(F)c(Cl)c1 (configuration not stated) | -96% (active)

SMILES | activity change, negative = inhibition
CS/C(=C\[N+](=O)[O-])Nc1ccc(C)cc1 | -61.4% (active)
COc1ccccc1-c1noc(-c2ccc(NCc3ccccc3)c([N+](=O)[O-])c2)n1 | 0.104%
CCc1ccc(C2=CC(=O)CC(C)(C)C2=O)cc1 | -23%
Cn1cnnc1SCC(=O)NNC(=O)COc1ccc(Br)cc1 | -26.5%
COc1ccc2c(c1)[C@]13CCCCC1C(C2)N(C)CC3 (some centres not stated) | -2.65%
CCOc1ccc2oc(=O)cc(CN3CCN(C(=O)c4ccc(F)cc4)CC3)c2c1 | -25.5%
COc1ccc2c(c1)c(N1CCCC1=O)c(C(=O)Nc1ccc(OC)c(Cl)c1)n2C | -18.9%
COc1ccc(C)cc1NC(=O)CSc1nnc2ccc(-c3ccccn3)nn12 | -16.1%
CCCNC(=O)C(CC)n1nc(CC)n2c(cc3oc(C)cc32)c1=O (configuration not stated) | -16.8%
COc1ccc(C)cc1N(CC(=O)NC(C)c1ccccc1)S(C)(=O)=O (configuration not stated) | -5.84%
CCCN1CN=C(NS(=O)(=O)c2ccc(NC(C)=O)cc2)NC1 | -18.1%
Cc1ccc2c(=O)c(C(=O)c3ccc(Cl)cc3)cn(CC(=O)NC3CCCCC3)c2n1 | -0.369%
Cc1ccc(Cl)cc1NC(=O)C(C)n1nnc2sc(-c3ccccc3)cc2c1=O (configuration not stated) | 17.8%
COc1ccc(-c2nn(CC(=O)NC3CCCC3)c3c2cnc2ccc(F)cc23)cc1 | 35.7%
O=C(CSc1nc2c(c(=O)[nH]1)CN(Cc1ccc(F)cc1)CC2)Nc1ccccc1Cl | -10.3%
COc1ccc(NC(=O)CCNS(=O)(=O)c2ccc3c(c2)CCCC(=O)N3)cc1Cl | -20.5%
COc1ccc(NC(=O)CSc2ncnc3[nH]ncc23)cc1 | -2.36%
CC(C)(C)c1ccc(OC(=O)N2CCCCC2)cc1 | 29.6%
O=C1Cc2cc(S(=O)(=O)Nc3ccc(OC(F)(F)F)cc3)cc3c2N1CCC3 | 14.6%
C=CCC1(CC=C)CCCN1C(=O)c1cc(COc2ccc(-n3cncn3)cc2)on1 | -87.7% (active)
CC(C)(C)c1ccc(C(=O)Nc2ccc3c(c2)CCCN3C(=O)c2cccs2)cc1 | -80.2% (active)
O=C(Cn1ncn2nc(-c3cccs3)cc2c1=O)NCc1cccc(Br)c1 | 12.3%
Cc1ccccc1NCC(=O)N/N=C\c1ccc([N+](=O)[O-])s1 | -78.2% (active)

SMILES | activity change, negative = inhibition
CCOc1cc2[nH]c(=O)n(Cc3ccc(C(=O)NCCCN4CCCC4=O)cc3)c(=O)c2cc1OCC | -26.6%
CCSc1ccccc1C(=O)NCc1ccc(OC)cc1 | -19.4%
CCOc1ccc(N(CC)S(=O)(=O)N2CCCC(C(=O)NCc3ccc(SC)cc3)C2)cc1 (configuration not stated) | -31%
NS(=O)(=O)c1ccc(NC(=O)C(=O)Nc2ccc3nc4n(c(=O)c3c2)CCCCC4)cc1 | 13.4%
CC(=O)Nc1ccc(Nc2nc3c(S(=O)(=O)c4ccc(C)c(C)c4)nnn3c3ccccc23)cc1 | -35.4%
COc1cc(OC)c(C(=O)NC2CC(C)(C)NC(C)(C)C2)cc1OC | 37.1%
CC(c1ccco1)N(C(=O)c1ccc(S(=O)(=O)N2CCCCC2)cc1)c1ccccn1 (configuration not stated) | -14.3%
COc1ccc(CCNC(=O)Cn2c(=O)n(-c3ccccc3)c(=O)c3c(C)c(C)sc32)cc1OC | -11.6%
CN(C(=O)c1c(Cl)cnn1C)C12CC3CC(CC(C3)C1)C2 | -18.8%
O=C(Nc1nnc(C2=COCCO2)o1)c1ccc([N+](=O)[O-])s1 | -20.1%
CN(C(=O)CC(NC(=O)c1ccccc1)(c1ccccc1)c1ccccc1)c1ccccc1 | -66.2% (active)
CCN1C(=O)c2ccccc2S(=O)c2ccc(C(=O)NCc3ccc(F)cc3)cc21 (configuration not stated) | 6.08%
OC(CNCC1CCCO1)Cn1c2ccc(Br)cc2c2cc(Br)ccc21 (configuration not stated) | 2.12%
Cc1nnc(SCC(=O)NCc2ccccc2Cl)c2nn(-c3ccccc3)c(C)c12 | -12.6%
C/C(=N\OCC(=O)Nc1ccc(Br)cc1)c1cccs1 | -6.56%
O=C(CC1Oc2ccc(Cl)cc2NC1=O)NCc1ccccc1 (configuration not stated) | -7.24%
CCOc1ccc2c(c1)C(c1ccc(C)cc1)=NNC(c1ccc(C)cc1)=N2 | 9.03%
NC(=O)C1CCN(C(=O)COc2cccc3cccnc23)CC1 | -88.1% (active)
COC(=O)c1cnc(N2CCN(c3ccccc3OC)CC2)c2ccccc12 | -6.88%
O=C(CC1C(=O)NCCN1CC(c1ccccc1)c1ccccc1)NCCc1cn[nH]c1 (configuration not stated) | -37.4%
COc1ccc(NC(=O)CSc2nnc(-c3nnn(-c4ccc(F)cc4)c3C)o2)cc1 | 10.5%
O=C(Nc1cccc(-c2cscn2)c1)C1CCN(Cc2ccsc2)CC1 | -33.6%
Cc1ccc2nc(-c3ccc(C)c(NC(=O)Cc4ccccc4)c3)oc2c1 | 38%
